# Measurements reported in the supplement of paper PMC9135407.
# Values joined by “and” are separate entries in the source; they are usually repeats but may differ in a detail not shown here. Equal values may be shown once. Where a name gives a salt, the structure may show the parent alone. The whole screen tested about 5,800 compounds, of which about 620 (11%) showed activity. This is one part of a sample in which actives are shown more often than they occur. Values without a mark were called inactive.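 How the source made its calls: active = score above a cut-off or among the top three wells of a plate; in these data no inactive exceeds 0.85.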
# Tested on: primary human hepatic stellate cells (donor 1)
# Assay: scaled lipid accumulation score (0 = DMSO-like, 1 = nortriptyline-like); higher = stronger HSC inactivation (lipid re-accumulation), active = hit call of the paper
# Conditions: 48 h
# [1] = library stock concentration: 3.33 mM
# [2] = library stock concentration: 1 mM
# [3] = library stock concentration: 10 mM
# [4] = library stock concentration: 80 uM
# [5] = library stock concentration: 400 uM
# [6] = library stock concentration: 2 mM
compound,measurement,setting,value
"N#Cc1cc([N+](=O)[O-])c2sc(C(N)=O)[n+]([O-])c2c1 [Polo-like Kinase Inhibitor II, BTO-1]",scaled lipid accumulation score,[1],≤ 0
CCCCC/C=C\C=C\[C@@H](O)CCCCCCCC(=O)O,scaled lipid accumulation score,library stock concentration: 100 uM,≤ -0.021
O=C(CN=C(c1ccccc1)c1ccccc1)OCc1ccccc1 [N-(diphenylmethylene) Glycine benzyl ester],scaled lipid accumulation score,[2],0.004
C#CCCCCCCCCCNC(=O)Oc1cccc(-c2cccc(C(N)=O)c2)c1,scaled lipid accumulation score,[2],≤ 0
CCC(=O)Nc1cccc(Oc2nc(Nc3ccc(N4CCN(C)CC4)cc3OC)ncc2Cl)c1 [listing 1 of 3 here],scaled lipid accumulation score,[3],0.997 (active)
C=CC(=O)Nc1cccc(Oc2nc(Nc3ccc(N4CCN(C)CC4)cc3)ncc2Cl)c1,scaled lipid accumulation score,[1],0.415
same,scaled lipid accumulation score,[3],0.711
CCC(=O)Nc1cccc(Oc2nc(Nc3ccc(N4CCN(C)CC4)cc3OC)ncc2Cl)c1 [listing 2 of 3 here],scaled lipid accumulation score,[3],1.11 (active)
CCC(=O)Nc1cccc(Oc2nc(Nc3ccc(N4CCN(C)CC4)cc3OC)ncc2Cl)c1 [listing 3 of 3 here],scaled lipid accumulation score,[4],≤ -0.001
same,scaled lipid accumulation score,[5],≤ -0.001
same,scaled lipid accumulation score,[6],≤ -0.001
same,scaled lipid accumulation score,[1],0.472
C=CC(=O)Nc1cccc(Oc2nc(Nc3ccc(N4CCN(C)CC4)cc3OC)ncc2Cl)c1,scaled lipid accumulation score,[4],≤ 0
same,scaled lipid accumulation score,[5],≤ 0
same,scaled lipid accumulation score,[6],0.172
same,scaled lipid accumulation score,[1],0.507
same,scaled lipid accumulation score,[3],0.707 and 0.265
COc1cc(N2CCC(N3CCN(C)CC3)CC2)ccc1Nc1ncc(Cl)c(Nc2ccccc2S(=O)(=O)C(C)C)n1,scaled lipid accumulation score,[4],≤ 0
same,scaled lipid accumulation score,[5],0.087
same,scaled lipid accumulation score,[6],0.571
same,scaled lipid accumulation score,[3],0.613
CCCCCCCCCCCC1N[C@H](C(=O)O)CS1 (some centres undefined),scaled lipid accumulation score,[2],≤ 0
CCCCC[C@H](O)/C=C/[C@@H]1[C@H](CCCCCCC(=O)O)[C@H](O)C[C@H]1O [8-iso Prostaglandin F1.beta.],scaled lipid accumulation score,[2],≤ 0
Cc1[nH]ccc2c1[nH]c1cc(=O)ccc12 [Harmol hydrochloride monohydrate],scaled lipid accumulation score,,0.689
"O=C(O)CCC/C=C\C[C@H]1C(=O)C=C[C@@H]1CC[C@@H](O)CCc1ccccc1 [17-phenyl trinor-13,14-dihydro Prostaglandin A2]",scaled lipid accumulation score,[2],≤ 0
Cc1cc(Nc2ccc(NC(=O)c3ccc(Nc4ccnc5ccccc45)cc3)cc2)nc(N)n1,scaled lipid accumulation score,[1],0.147
same,scaled lipid accumulation score,[3],≤ 0
CNCc1ccc(C)c(NC(=O)c2ccc(Nc3nc(-c4ccccc4)c4ccccc4n3)cc2)c1 [listing 1 of 2 here],scaled lipid accumulation score,[3],0.17
CNCc1ccc(C)c(NC(=O)c2ccc(Nc3nc(-c4ccccc4)c4ccccc4n3)cc2)c1 [listing 2 of 2 here],scaled lipid accumulation score,[1],1.14 (active)
CCC(C)(Oc1ccc(C2(c3ccc(OC(C)(CC)C(=O)O)cc3)CCCCC2)cc1)C(=O)O (centres undefined) [Clinofibrate],scaled lipid accumulation score,[1],≤ 0
same,scaled lipid accumulation score,[3],≤ 0
CNCC[C@@H](Oc1ccccc1C)c1ccccc1 [Tomoxetine],scaled lipid accumulation score,[3],0.59
CNCC[C@@H](Oc1ccccc1C)c1ccccc1 [Atomoxetine hydrochloride],scaled lipid accumulation score,library stock concentration: 7.2 mM,0.064
CN(C)[C@@H](CCOc1cccc2ccccc12)c1ccccc1 [Dapoxetine HCl],scaled lipid accumulation score,[1],0.506
same,scaled lipid accumulation score,[3],0.625
CNCC[C@@H](Oc1ccccc1C)c1ccccc1 [Tomoxetine hydrochloride],scaled lipid accumulation score,[3],0.484
CNCC[C@@H](Oc1ccccc1C)c1ccccc1 [Atomoxetine HCl],scaled lipid accumulation score,[1],0.319
same,scaled lipid accumulation score,[3],0.514
CNCC[C@H](Oc1cccc2ccccc12)c1cccs1.Cl [Duloxetine hydrochloride],scaled lipid accumulation score,library stock concentration: 6 mM,1.05 (active)
CNCC[C@H](Oc1cccc2ccccc12)c1cccs1 [Duloxetine HCl],scaled lipid accumulation score,[1],0.357
same,scaled lipid accumulation score,[3],0.796
CNCCC(Oc1ccccc1OC)c1ccccc1 (centres undefined) [Nisoxetine hydrochloride],scaled lipid accumulation score,,0.246
same,scaled lipid accumulation score,[3],0.751 and 0.328
CNCC[C@H](Oc1cccc2ccccc12)c1cccs1 [Duloxetine],scaled lipid accumulation score,[3],1.39 (active)
CNCC[C@H](Oc1cccc2ccccc12)c1cccs1,scaled lipid accumulation score,[3],0.953 (active)
Nc1n[nH]c(N)c1N=Nc1ccc(O)cc1 [Cdk9 Inhibitor II],scaled lipid accumulation score,[1],≤ 0
O=C(O)Cn1c(C(=O)Nc2nc(-c3ccccc3Cl)cs2)cc2ccccc21,scaled lipid accumulation score,[3],≤ -0.001
CC1=CC(=O)C2=C(C)CC[C@@H]3[C@H](OC(=O)[C@H]3C)[C@@H]12 [Leucomisine],scaled lipid accumulation score,,≤ 0
CCCCC[C@H](O)/C=C/[C@H]1C(=O)C[C@H](O)[C@@H]1CCCCCCC(=O)O [Prostaglandin D1],scaled lipid accumulation score,[2],0.018
CCCCC[C@H](O)/C=C/[C@H]1C(=O)C=C[C@@H]1C/C=C\CCCC(=O)O [Prostaglandin J2],scaled lipid accumulation score,[2],≤ 0 and ≤ -0.021
C[C@]1(O)C[C@@H](c2nc(-c3ccc4ccc(-c5ccccc5)nc4c3)c3c(N)nccn32)C1,scaled lipid accumulation score,[4],0.05
same,scaled lipid accumulation score,[5],≤ -0.009
same,scaled lipid accumulation score,[6],≤ -0.009
same,scaled lipid accumulation score,[3],≤ -0.009
C[C@]1(O)C[C@@H](c2nc(-c3ccc4ccc(-c5ccccc5)nc4c3)c3c(N)nccn32)C1 [OSI-906 (Linsitinib)],scaled lipid accumulation score,[1],≤ 0
same,scaled lipid accumulation score,[3],≤ 0
NCCCCCCCCCCNS(=O)(=O)c1cccc2c(Cl)cccc12 [A-7 hydrochloride],scaled lipid accumulation score,[3],0.41
CC1CNCCN1S(=O)(=O)c1cccc2cnccc12 (centres undefined),scaled lipid accumulation score,[3],0.081
Cl.O=S(=O)(c1cccc2c(Cl)cccc12)N1CCCNCC1,scaled lipid accumulation score,[3],0.935 (active)
Cl.O=S(=O)(c1cccc2c(Cl)cccc12)N1CCCNCC1 [ML 9 hydrochloride],scaled lipid accumulation score,[3],0.941 (active)
CCCCCCCC/C=C\CCCCCC(=O)OC [cis-7-Hexadecenoic Acid methyl ester],scaled lipid accumulation score,[2],≤ 0
CNc1nc(Nc2cn(C(C)(C)C#N)nc2C)ncc1C(F)(F)F,scaled lipid accumulation score,[1],≤ -0.009
same,scaled lipid accumulation score,[3],0.132
N[C@@H]1[C@H]2CN(c3nc4c(cc3F)c(=O)c(C(=O)O)cn4-c3ccc(F)cc3F)C[C@@H]12 [Trovafloxacin mesylate],scaled lipid accumulation score,[3],0.112
